The first experiment addresses MAGOHB. Briefly: pooled miR-30 sensor sort-seq; sequence = guide strand. Particulars: shRNA.
For the sequence TTTCTGATCATCACATCATTTT, the sensor-assay potency score (higher = more potent) was -1.65.
In the case of TTCTTCCATTACACTCTTGTGC, the sensor-assay potency score (higher = more potent) is -0.965.
On to TTCCATTACACTCTTGTGCACA, for which the sensor-assay potency score (higher = more potent) is -0.478.

The target in the next experiment is MAGOH. The description is as above. Particulars: shRNA.
As to TTCTTGTAATTGCTGTTGTTGG, the sensor-assay potency score (higher = more potent) is -1.26.
On the same count and under the same terms, with TTTTCTGATCATGACATCATTC the figure was -1.16.
ATATCTTAACTTCCCGTCCGGT showed a sensor-assay potency score (higher = more potent) of -0.615.
With TATCTTAACTTCCCGTCCGGTC, the sensor-assay potency score (higher = more potent) was -1.04.
On the same count and under the same terms, with TTGGCATATCTTAACTTCCCGT the figure was -0.899; with TCCAATAAGACTGAAGACCAAA, -1.96.
The same measure, in the same setting: to TAATAAAATACTCGTAAGCCTT belongs -0.986.
Sequence TCTGATCATGACATCATTCTTG registered a sensor-assay potency score (higher = more potent) of 0.0716.
Still for that read-out and setting: with TTGATTGACATCAATAAGGGAA the figure was 0.101; with TAAGCCTTCTGGATCCTTGGAT, 0.401; with TTAACTTCCCGTCCGGTCGAAA, -1.06.
The same measure, in the same setting: to TCAAACTCCAGGAACTCGTGGC belongs 0.562.

A further experiment addresses MALL. The experiment is described as above. As to conditions: shRNA.
TAAATGTCCAAACAAAGTGTGG: the sensor-assay potency score (higher = more potent) was -1.11.
Sequence TACAGGATGCCAGTGGTCCCGT gave a sensor-assay potency score (higher = more potent) of -0.996.
The same measure, in the same setting: to AATTAATGTAGTAAATTCTTGG belongs -0.359; to TAAGACAACAGGAACATCAAGG, -0.729; to TTAATGTAGTAAATTCTTGGGT, -0.194.
TAATGTAGTAAATTCTTGGGTC came in with a sensor-assay potency score (higher = more potent) of 0.801.
Sequence AGTTTCTCAGAAACAATCGTGG had a sensor-assay potency score (higher = more potent) of -1.29.
The same measure, in the same setting: to TTTCTCAGAAACAATCGTGGCA belongs 0.81; to TCTTTTGTAAAATCCAAACAAG, -1.37.
Sequence TTGTAAAATCCAAACAAGTAAG displayed a sensor-assay potency score (higher = more potent) of -1.62.
The sequence AAACAAGTAAGACAACAGGAAC returned a sensor-assay potency score (higher = more potent) of -1.63.
In turn, TTCTCAGAAACAATCGTGGCAT yielded a sensor-assay potency score (higher = more potent) of 0.00713.

Another experiment addresses MAMSTR. The description is as above. As to conditions: shRNA.
TTGACCGAGCCCTGACGCCGGG gave a sensor-assay potency score (higher = more potent) of -1.2.
On the same count and under the same terms, with TGCTGCGCTGGGCTTGACCGAG the figure was -1.43; with TGCTGGAGTCAGATAAGTCAGC, -1.36; with TCCAGAGTCAGAGCCGCTGAGC, -2.
As to TTAGGAAGCAACTGCGCCCTCC, the sensor-assay potency score (higher = more potent) is -0.483.
The same measure, in the same setting: with TCTGAAGTTCCAACTTGTGTGG the figure was -0.0798; with TAGACTTGGTCCCCGACACTGG, -0.651; with TTCCTGCAGCTCCTCCTCCAGA, -1.58.
The same measure, in the same setting: to TCGGCTTGGGGGTCTGCCCTGG belongs -0.566.
Turning to TTGTCTCCGATCCTGTGTCTGC, the sensor-assay potency score (higher = more potent) was -0.79.
Same read-out and setting: to TGGAGTCAGATAAGTCAGCGGA belongs -0.63; to TGAAGTTCCAACTTGTGTGGGG, 0.878.

The values are drawn from the OligoGym collection.
Also: reference of the scale not given here.
